In article PMC11062922 (Nature Chemical Biology, 2023):
Read-outs that look alike come from different tables or passages of the source.

Legend:
Parameters in all cases: species or system human, MV4-11 + K-562 + COLO205 + SK-N-BE2 + OVCAR-8
[1] = system: ACVR1B; conditions: read-out: apparent Kd, n = 1
[2] = system: ACVR2B; conditions: read-out: apparent Kd, compound concentrations: 100 nM and 1000 nM (sheet 'Samples'), n = 1
[3] = system: CSNK1A1; conditions: read-out: apparent Kd, compound concentrations: 100 nM and 1000 nM (sheet 'Samples'), n = 1
[4] = system: OPA1; conditions: read-out: apparent Kd; compound concentrations: 100 nM and 1000 nM (sheet 'Samples'), CATDS: 7.7038231613769201E-2; n = 1
[5] = system: PRKD2; conditions: read-out: apparent Kd, n = 1
[6] = system: PRKD3; conditions: read-out: apparent Kd, n = 1
[7] = system: RIPK2; conditions: read-out: apparent Kd, compound concentrations: 100 nM and 1000 nM (sheet 'Samples'), n = 1
[8] = system: TGFBR1; conditions: read-out: apparent Kd, compound concentrations: 100 nM and 1000 nM (sheet 'Samples'), n = 1
[9] = system: TGFBR2; conditions: read-out: apparent Kd, compound concentrations: 100 nM and 1000 nM (sheet 'Samples'), n = 1
[10] = system: ACVR1; conditions: read-out: apparent Kd; compound concentrations: 100 nM and 1000 nM (sheet 'Samples'), CATDS: 5.3500871089908003E-2; n = 1
[11] = system: BCR; conditions: read-out: apparent Kd; compound concentrations: 100 nM and 1000 nM (sheet 'Samples'), CATDS: 8.1652957748264393E-2; n = 1
[12] = system: BMPR1B; conditions: read-out: apparent Kd; compound concentrations: 100 nM and 1000 nM (sheet 'Samples'), CATDS: 7.3247906456106002E-2; n = 1
[13] = system: CDC7; conditions: read-out: apparent Kd; compound concentrations: 100 nM and 1000 nM (sheet 'Samples'), CATDS: 4.9206883035311198E-2; n = 1
[14] = system: CDK4; conditions: read-out: apparent Kd; compound concentrations: 100 nM and 1000 nM (sheet 'Samples'), CATDS: 4.8870042780869302E-2; n = 1
[15] = system: EPHA1; conditions: read-out: apparent Kd; compound concentrations: 100 nM and 1000 nM (sheet 'Samples'), CATDS: 7.9880542471912896E-2; n = 1
[16] = system: GAK; conditions: read-out: apparent Kd, compound concentrations: 100 nM and 1000 nM (sheet 'Samples'), n = 1
[17] = system: MAP2K1; conditions: read-out: apparent Kd; compound concentrations: 100 nM and 1000 nM (sheet 'Samples'), CATDS: 4.7289887756517802E-2; n = 1
[18] = system: NLK; conditions: read-out: apparent Kd; compound concentrations: 100 nM and 1000 nM (sheet 'Samples'), CATDS: 5.29869352744404E-2; n = 1
[19] = system: RIPK3; conditions: read-out: apparent Kd; compound concentrations: 100 nM and 1000 nM (sheet 'Samples'), CATDS: 5.9537511979901002E-2; n = 1
[20] = system: CSNK2A1;CSNK2A3; conditions: read-out: apparent Kd; compound concentrations:100 nM and 1000 nM (sheet 'Samples'); n = 1
[21] = system: CSNK2A2; conditions: read-out: apparent Kd; compound concentrations:100 nM and 1000 nM (sheet 'Samples'); n = 1
[22] = system: CSNK1D; conditions: read-out: apparent Kd; compound concentrations: 100 nM and 1000 nM (sheet 'Samples'), CATDS: 5.8055493904437101E-2; n = 1
[23] = system: CSNK1E; conditions: read-out: apparent Kd; compound concentrations: 100 nM and 1000 nM (sheet 'Samples'), CATDS: 4.09740757969334E-2; n = 1
[24] = system: DDR1; conditions: read-out: apparent Kd; compound concentrations: 100 nM and 1000 nM (sheet 'Samples'), CATDS: 5.25374061654219E-2; n = 1
[25] = system: DDR2; conditions: read-out: apparent Kd; compound concentrations: 100 nM and 1000 nM (sheet 'Samples'), CATDS: 4.2392371826783903E-2; n = 1
[26] = system: MAPK10; conditions: read-out: apparent Kd; compound concentrations: 100 nM and 1000 nM (sheet 'Samples'), CATDS: 0.12973795747386199; n = 1
[27] = system: MAPK14; conditions: read-out: apparent Kd; compound concentrations: 100 nM and 1000 nM (sheet 'Samples'), CATDS: 0.11490787983313; n = 1
[28] = system: MAPK8; conditions: read-out: apparent Kd; compound concentrations: 100 nM and 1000 nM (sheet 'Samples'), CATDS: 3.7066716076187299E-2; n = 1
[29] = system: MAPK9; conditions: read-out: apparent Kd; compound concentrations: 100 nM and 1000 nM (sheet 'Samples'), CATDS: 0.1157117766231; n = 1
[30] = system: MAPKAPK2; conditions: read-out: apparent Kd; compound concentrations: 100 nM and 1000 nM (sheet 'Samples'), CATDS: 0.100968971541066; n = 1
[31] = system: PKN3; conditions: read-out: apparent Kd; compound concentrations: 100 nM and 1000 nM (sheet 'Samples'), CATDS: 3.6917744645490899E-2; n = 1
[32] = compound concentrations:100 nM and 1000 nM (sheet 'Samples')

For Cc1ccnc2ccc(-c3sc(N)nc3-c3ccccn3)nc12 [GW777257X], which potency estimated from few doses ([1]; compound concentrations: 100 nM and 1000 nM (sheet 'Samples'), CATDS: 0.44095653710551203) is on record?
The potency estimated from few doses was 5.66 nM.

And the potency estimated from few doses ([2]; CATDS: 9.05518688532823E-2)?
Its potency estimated from few doses is 854 nM.

And the potency estimated from few doses ([3]; CATDS: 7.5324168753573395E-2)?
Its potency estimated from few doses is 1730 nM.

What about the potency estimated from few doses [4] of the same compound?
Its potency estimated from few doses is 1570 nM.

And the potency estimated from few doses ([5]; compound concentrations: 100 nM and 1000 nM (sheet 'Samples'), CATDS: 0.11729729568005599)?
The potency estimated from few doses was 384 nM.

And the potency estimated from few doses ([6]; compound concentrations: 100 nM and 1000 nM (sheet 'Samples'), CATDS: 0.118060499220425)?
Its potency estimated from few doses is 377 nM.

And the potency estimated from few doses ([7]; CATDS: 9.3212886773084105E-2)?
Its potency estimated from few doses is 776 nM.

And the potency estimated from few doses ([8]; CATDS: 0.51991943788690098)?
The potency estimated from few doses was 4.12 nM.

What about the potency estimated from few doses ([9]; CATDS: 8.4852154522950404E-2) of the same compound?
The potency estimated from few doses was 1070 nM.

How did the potency estimated from few doses ([1]; compound concentrations: 100 nM and 1000 nM (sheet 'Samples'), CATDS: 5.5704311303099698E-2) turn out when Oc1cc(Nc2ccnc3cc(I)ccc23)ccc1F [GW552771X] was run?
The potency estimated from few doses was 1050 nM.

What about the potency estimated from few doses [10] of the same compound?
Its potency estimated from few doses is 1220 nM.

What about the potency estimated from few doses ([2]; CATDS: 0.67080964654625497) of the same compound?
The potency estimated from few doses was 4.54 nM.

And the potency estimated from few doses [11]?
Its potency estimated from few doses is 339 nM.

What about the potency estimated from few doses [12] of the same compound?
Its potency estimated from few doses is 452 nM.

What about the potency estimated from few doses [13] of the same compound?
The potency estimated from few doses was 1710 nM.

What about the potency estimated from few doses [14] of the same compound?
The potency estimated from few doses was 1760 nM.

What about the potency estimated from few doses [15] of the same compound?
Its potency estimated from few doses is 359 nM.

What about the potency estimated from few doses ([16]; CATDS: 0.131761231196901) of the same compound?
The potency estimated from few doses was 109 nM.

What about the potency estimated from few doses [17] of the same compound?
Its potency estimated from few doses is 2050 nM.

And the potency estimated from few doses [18]?
The potency estimated from few doses was 1260 nM.

And the potency estimated from few doses ([7]; CATDS: 0.100310805321257)?
Its potency estimated from few doses is 204 nM.

And the potency estimated from few doses [19]?
The potency estimated from few doses was 838 nM.

And the potency estimated from few doses ([9]; CATDS: 0.233102504079717)?
Its potency estimated from few doses is 32.2 nM.

Which results are given for Cc1cccc(-c2nc(Nc3ccc4[nH]ncc4c3)c3ccccc3n2)n1 [GW857175X]?
potency estimated from few doses [1, 32]: 89 nM; potency estimated from few doses [20]: 4.12 nM; potency estimated from few doses [21]: 3.3 nM; potency estimated from few doses [5, 32]: 8.89 nM; potency estimated from few doses [6, 32]: 35.5 nM

Which results are given for Cc1ccc2c(-c3ccnc(Nc4ccccc4)n3)c(-c3ccc(F)cc3)nn2n1 [GW833373X]?
potency estimated from few doses ([1]; compound concentrations: 100 nM and 1000 nM (sheet 'Samples'), CATDS: 8.2410499697195994E-2): 193 nM; potency estimated from few doses ([2]; CATDS: 4.1971231951758399E-2): 1090 nM; potency estimated from few doses ([3]; CATDS: 3.7842664233860401E-2): 1640 nM; potency estimated from few doses [22]: 418 nM; potency estimated from few doses [23]: 1190 nM; potency estimated from few doses [24]: 543 nM; potency estimated from few doses [25]: 1050 nM; potency estimated from few doses ([16]; CATDS: 0.17328918321310699): 56.5 nM; potency estimated from few doses [26]: 87.1 nM; potency estimated from few doses [27]: 106 nM; potency estimated from few doses [28]: 1800 nM; potency estimated from few doses [29]: 105 nM; potency estimated from few doses [30]: 132 nM; potency estimated from few doses [31]: 1840 nM; potency estimated from few doses ([5]; compound concentrations: 100 nM and 1000 nM (sheet 'Samples'), CATDS: 5.3704736783425001E-2): 511 nM; potency estimated from few doses ([6]; compound concentrations: 100 nM and 1000 nM (sheet 'Samples'), CATDS: 4.4266829697393303E-2): 906 nM; potency estimated from few doses ([7]; CATDS: 5.33565185229085E-2): 520 nM; potency estimated from few doses ([8]; CATDS: 4.4217762618850402E-2): 909 nM
